HP1b chromo inh = inhibitors of HP1-beta chromodomain binding to methylated histone tails; P83916; AlphaScreen HP1-beta / biotin-H3K9me3 peptide binding; Potency, µM (doses to about 114 µM), hits mostly inhibitors; 390,000 compounds, 0.56% hits; AID 540317; further: nearly all actives have a fitted effect of over 70% in size
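HP1-beta protein (50 nM final) preincubated 30 min at room temperature with biotinylated H3(1-18)K9me3 peptide (50 nM) in PBS pH 7.4, 0.01% Tween-20, then compound added for 30 min. AlphaScreen streptavidin donor/nickel chelate acceptor beads (10 ug/mL final), 30 min dark, luminescence read.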
BAZ2B block = blocks human BAZ2B; Q9UIF8; AlphaScreen BAZ2B-H3K14Ac peptide displacement; Potency, µM (highest dose often 114 µM), hits mostly inhibitors; 360,000 compounds, 4.4% hits; AID 504333; further: nearly all actives have a fitted effect of over 60% in size
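Multi-concentration screen (max 110 uM) measuring displacement of acetylated histone H3 peptide from BAZ2B by AlphaScreen, using 50 nM protein, 50 nM peptide and 10 ug/mL streptavidin donor plus Ni-chelate acceptor beads.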
G9a block = G9a (human) methyltransferase inhibition; Potency, µM (titrated, usually from 102 µM), actives largely listed as inhibitors; G9a H3K9 monomethylation, AlphaScreen, 2 h; Q96KQ7; 350,000 compounds, 8.8% hits; further: nearly all actives have a fitted effect of over 75% in size
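Step 1: enzyme (final 20 nM) with compound, 15 min RT. Step 2: substrate peptide 500 nM and SAM 20 uM, 2 h RT. Step 3: anti-H3K9me1 antibody and AlphaScreen beads, 10 min, then plate read.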
L3MBTL1 block = inhibitors of human L3MBTL1; AlphaScreen L3MBTL1–H3K9me1 peptide binding; Potency, µM (top dose mostly 57.1 µM), hits mostly inhibitors; 230,000 compounds, 0.66% hits; Q9Y468; further: nearly all actives have a fitted effect of over 60% in size
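L3MBTL1 (50 nM) pre-complexed 30 min with biotinylated H3(1-15)K9me1 peptide (75 nM), then compounds added for 30 min at room temperature; AlphaScreen streptavidin donor/nickel chelate acceptor beads (10 ug/mL final) read after 30 min dark incubation.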
JMJD2A Tudor = inhibitors of human JMJD2A Tudor domain; O75164; AlphaScreen JMJD2A-Tudor / H3K4me3 peptide binding; Potency, µM (doses to about 114 µM), most hits filed as inhibitors; 390,000 compounds, 4.4% hits; AID 504339; further: nearly all actives have a fitted effect of over 50% in size
Hits are given with their value; – = inactive; ? = inconclusive; · = no result shown; ! = repeats disagree; [ ] = another dose, or the depositor's remark. Rows were chosen to be rich in hits. Some 11% of all compounds tested hit in one or more screens of this group. The call rests on the fitted dose curve; in most records, active means well fitted inhibition curve with a large enough effect; inconclusive means small, poorly fitted or top-dose-only effect; inactive means no such curve, though single readings can be large or run the other way.

SMILES	HP1b chromo inh	BAZ2B block	G9a block	L3MBTL1 block	JMJD2A Tudor
COC(=O)CSc1nc2sc3c(c2c(=O)n1-c1ccccc1C)CC(C)(C)OC3	–	–	–	·	–
C[N+]1(CC(=O)NNc2c3ccccc3nc3ccccc23)CCOCC1	·	?	50µM	–	·
C=CCn1c(SCC(=O)NCCC2=CCCCC2)nc2ccc(Cl)cc2c1=O	?	–	–	–	28.2µM
CN1C=CC=C/C1=C1\SC(=S)N(CC(=O)O)C1=O	–	50µM	20µM	–	–
O=C(Nc1nnc(-c2ccco2)o1)c1cccc(N2C(=O)CCC2=O)c1	–	22.4µM	15.8µM	–	4.47µM
CC(=O)Nc1ccc(OCC(=O)N2CCC(Cc3ccccc3)CC2)cc1	–	–	–	·	–
O=C(NCCO)/C(=C\c1ccco1)NC(=O)c1ccco1	–	–	32µM	–	–
O=C(CSc1ncc(C(=O)O)n1-c1ccc(F)cc1)NCc1ccc2c(c1)OCO2	–	–	44.7µM	–	–
CN(C)S(=O)(=O)c1ccc(C(=O)NCC2CC2(Cl)Cl)cc1 (stereo not given)	–	–	–	·	13µM
CC(C)Cc1nnc(NC(=O)CCc2c[nH]c3ccccc23)s1	–	–	–	·	–
O=C(Nc1ccccc1F)Nc1cccnc1Cl	–	·	·	·	–
COc1ccc(N/N=C(\C#N)C(=N)N2CCCCC2)cc1	–	–	·	–	–
Cc1sc2nc(C3CC3)nc(N3CCN(C(=O)c4ccc(Cl)cc4)CC3)c2c1C	–	?	44.7µM	·	44.7µM
O=C(O)c1cc2cc(Cl)cc(Cl)c2oc1=O	–	?	56µM	–	–[11.4 µM]
O=[N+]([O-])c1cccc(S(=O)(=O)N2CCN(S(=O)(=O)c3ccc4c(c3)OCCO4)CC2)c1	·	·	·	·	–
COc1cccc(CN2CCN(Cc3ccco3)CC2)c1	?	50µM	10µM	·	7.9µM
Cc1ccc(N(CCC#N)C(=O)COC(=O)C2CCN(S(=O)(=O)c3ccc4c(c3)OCCO4)CC2)cc1	–	–	32µM	–	–
Cc1ccc(F)c(C2C3C=CCC(C)C3C(=O)N2Cc2ccccc2)c1 (stereo not given)	–	·	·	·	–
Cn1cccc1C(=O)N1CCC2(CCN(C(=O)Nc3cccc(F)c3)CC2)CC1	·	·	–[12.7 µM]	·	·
COc1ccc(NC(=O)Nc2nc3c(s2)CCCC3)cc1	–	–	79µM	–	–
CCOC(=O)C1=C(C)NC2=C(C(=O)c3ccccc32)C1c1ccc(O)cc1 (stereo not given)	–	?	?	–	?
N#Cc1ccccc1Cn1c(=O)n(CCCC(=O)NCc2ccccc2Cl)c(=O)c2ccccc21	–	–	–	·	–
Cc1cccc(C(=O)NCC(=O)OCc2cc(=O)n3nc(C)sc3n2)c1	–	–	–	·	–
O=S(=O)(c1cccc(-c2csc(-c3cccnc3)n2)c1)N1CCOCC1	–	–	71µM	·	–
CCc1cccc(NC(=O)CN2C(=O)COc3ccc(S(=O)(=O)Nc4ccccc4)cc32)c1	–	–	–	·	–
SMILES	HP1b chromo inh	BAZ2B block	G9a block	L3MBTL1 block	JMJD2A Tudor
CCOc1ccc(C(=O)CSc2nnc(N)s2)cc1	–	–	31.6µM	–	–
Cc1ccc(C)c(NC(=O)CCCN2C(=O)C(c3ccccc3)Oc3cccnc32)c1 (stereo not given)	–	–	–	·	–
Cc1cc(C)c2nc(SC(C)C(=O)NCC(=O)Nc3ccc(F)c(F)c3F)cc(C)c2c1 (stereo not given)	–	–	18µM	–	–
S=C(Nc1ccc2nc(-c3ccccn3)c(-c3ccccn3)nc2c1)N1CCCCCC1	–	–	20µM	–	–
O=c1c(-c2ccccc2)nc2cnc(N3CCOCC3)nc2n1Cc1cccs1	·	·	–[0.501 µM]	·	·
CCCC/C=C/[C@H](c1ccccc1)[C@H](CO)Cc1ccccc1	–	·	·	·	–
O=C(CSc1nc2scc(-c3ccco3)c2c(=O)n1-c1ccccc1)NCC1CCCO1 (stereo not given)	–	35µM	8.9µM	?	?
CC1CCc2nc3ccc(S(=O)(=O)N4CCC(C(=O)NC5CCCC5)CC4)cc3c(C(=O)O)c2C1 (stereo not given)	–	–	44.7µM	·	–
CCOC(=O)[C@@H]1[C@H]2COc3ccc(Br)cc3[C@H]2N2C(=O)N(c3ccc(C)cc3)C(=O)[C@]12C	–	–	–	–	–
CC1C/C(=C/c2ccncc2)C(=O)/C(=C/c2ccncc2)C1 (stereo not given)	–	?	–	·	–
OCc1cc(C(O)CNCCCCCCOCCCCc2ccccc2)ccc1O (stereo not given)	–	–	35.5µM!	–	–

From PubChem BioAssay
